Measured values as given in ChEMBL document CHEMBL1961873, “Compounds: GSK PKIS; Assays: Nanosyn kinase panel” (2012).

target: T1, Calcium/calmodulin-dependent protein kinase type IV (Homo sapiens) (UniProt Q16566); settings: at 1 µM
T1 sequence (whole entry): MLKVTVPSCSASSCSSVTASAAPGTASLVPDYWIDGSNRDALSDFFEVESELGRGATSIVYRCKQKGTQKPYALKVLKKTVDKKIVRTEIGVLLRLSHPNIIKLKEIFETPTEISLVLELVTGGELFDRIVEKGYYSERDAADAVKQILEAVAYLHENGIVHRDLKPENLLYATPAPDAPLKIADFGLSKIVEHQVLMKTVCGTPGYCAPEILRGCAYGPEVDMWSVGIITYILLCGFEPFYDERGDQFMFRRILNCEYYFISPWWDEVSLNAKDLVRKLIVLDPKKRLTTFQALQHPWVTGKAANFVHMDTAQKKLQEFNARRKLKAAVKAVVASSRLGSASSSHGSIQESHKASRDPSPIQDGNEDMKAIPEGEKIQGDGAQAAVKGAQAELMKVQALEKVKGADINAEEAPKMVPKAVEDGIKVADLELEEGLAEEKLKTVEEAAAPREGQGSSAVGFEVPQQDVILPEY
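Also: each value is the mean of the measured CAMK4 inhibition.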

SMILES | inhibition [%]
COc1cc2ncn(-c3cc(OCCc4ccccc4)c(C(N)=O)s3)c2cc1OC | 0.6
NS(=O)(=O)c1ccc(N/N=C2\C(=O)Nc3ccc(C(=O)NCCCn4ccnc4)cc32)cc1 | -4.25
C/C(Nc1ccc(S(N)(=O)=O)cc1)=C1/C(=O)Nc2ccccc21 | -0.89
O=C1Nc2ccc(I)cc2C1=Cc1cc(Br)c(O)c(Br)c1 | 4.99
CN(c1ccc(NC(=O)Nc2c(Cl)cccc2Cl)cc1)c1ccnc(Nc2cccc(CS(C)(=O)=O)c2)n1 | -4.21
CN(C)CCOc1ccc(-c2cc(-c3ccc4c(c3)CCC4=NO)c(-c3ccncc3)o2)cc1 | 1.99
Cc1ccc(C(=O)NC2CCC2)cc1-c1ccc(C(=O)NCC2CC2)cc1 | 0.59
COc1ccc(-c2ccc3c(NC(=O)C4CC4)n[nH]c3n2)cc1 | -2.95
COc1ccc2ncn(-c3cc(O[C@H](C)c4ccccc4Cl)c(C(N)=O)s3)c2c1 | -2.54
NS(=O)(=O)c1ccc(Nc2cc(-c3ccc(O)c(F)c3)n[nH]2)cc1 | 0.53
COc1ccc(C2=C(N3CCc4ccccc43)C(=O)NC2=O)cc1 | 0.33
COc1cc2ncn(-c3cc(OCc4cccs4)c(C(N)=O)s3)c2cc1OC | -4.06
O=C(Nc1n[nH]c2nc(-c3ccc(O)cc3)c(Br)cc12)C1CC1 | 2.12
COc1cc(Nc2ncc3c(C)nc(-c4cccc(Oc5ccccc5)c4)n3n2)cc(OC)c1OC | 4.26
COc1cccc(/C=N/Nc2ncnc3c2cnn3-c2cccc(OC)c2)c1 | 0.8
COc1cc(Nc2ncc(-c3ccccc3)o2)cc(OC)c1OC | 0.09
COc1cc(N2CCN(C(C)C)CC2)ccc1Nc1nc(Nc2ccc(F)cc2C(=O)NC[C@@H](O)CO)c2cc[nH]c2n1 | -0.93

SMILES | inhibition [%]
CS(=O)(=O)CCNCc1cc(-c2cc3c(Nc4ccc(OCc5cccc(F)c5)c(Cl)c4)ncnc3s2)cs1 | 2.64
O=C(Nc1n[nH]c2cc(-c3ccccc3)ccc12)C1CC1 | -1.21
CNC(=O)c1cncc(/C=C/c2c(C)cccc2C)c1 | 0.99
NC(=O)Cc1ccccc1Oc1nccc(-c2c(-c3ccc(F)cc3)ncn2C2CCNCC2)n1 | -0.11
COc1ccc2cc(-c3c(-c4ccncc4)nc(-c4ccc([S+](C)[O-])cc4C)n3C)ccc2c1 (centres undefined) | 1.17
COc1ccc2cc(-c3c(-c4ccncc4)nc(-c4ccc(S(C)(=O)=O)cc4C)n3C)ccc2c1 | 0.96
COc1cc2ncn(-c3cc(OCc4ccccc4C(F)(F)F)c(C(C)=O)s3)c2cc1OC | -1.74
NC(=O)c1cc(-c2ccncc2)cc(-c2ccccc2)c1N | -0.82
CN(C)c1ccc2c(c1)/C(=C/Nc1ccc(S(N)(=O)=O)cc1)C(=O)N2 | 0.42
CCC(=O)Nc1ccc(C)c(-c2ccc(C(=O)NCC3CC3)cc2)c1 | 2.05
Fc1ccc(-c2c(-c3ccncc3)nc3n2CCS3)cc1 | -0.25
CN1CCN(CCCNc2nc3ccc(Oc4ccc(NC(=O)Nc5cc(C(F)(F)F)ccc5F)cc4)cc3[nH]2)CC1 | 4.86
c1ccc(-c2n[nH]cc2-c2ccnc(-c3ccc(OCCN4CCOCC4)cc3)c2)nc1 | 0.4
Fc1ccc(-c2nc3n(c2-c2ccncc2)CCS3)cc1 | 0.23
Fc1ccc(-c2ncn(CCCN3CCOCC3)c2-c2ccncc2)cc1 | 2.08
O=C(Nc1ccc(Oc2ccc3[nH]c(NC(=O)c4ccccc4)nc3c2)cc1)Nc1cc(C(F)(F)F)ccc1F | -0.86
Cc1nnc(-c2ccc(C)c(-c3ccc(C(=O)NCc4ccc(Cl)cc4)cc3)c2)o1 | 0.46
